# Assay outcomes from PubChem.
# Rows were chosen to be rich in hits. Some 2.9% of all compounds tested hit in one or more screens of this group.
# FBA Mtb inh – Mtb fructose-bisphosphate aldolase inhibition | P9WQA3 | purified M. tuberculosis FBA, fluorescence read-out | inhibition, % at 1 µM | 2.3% of 360,000 active; in the data active means inhibition above about 27%
# Target sequence (P9WQA3 whole entry, looked up): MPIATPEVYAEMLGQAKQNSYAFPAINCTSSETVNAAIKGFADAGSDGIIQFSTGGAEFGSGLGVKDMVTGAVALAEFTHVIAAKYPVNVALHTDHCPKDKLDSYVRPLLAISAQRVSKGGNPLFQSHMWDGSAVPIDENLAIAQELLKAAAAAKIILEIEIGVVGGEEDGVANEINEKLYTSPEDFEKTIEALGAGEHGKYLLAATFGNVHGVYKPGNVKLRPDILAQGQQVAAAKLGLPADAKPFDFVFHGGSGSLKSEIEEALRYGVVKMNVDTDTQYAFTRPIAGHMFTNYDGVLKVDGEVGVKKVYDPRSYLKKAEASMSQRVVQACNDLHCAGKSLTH
# Mtb hypoxia rep – inhibitors of hypoxia-regulated fluorescent reporter in Mycobacterium tuberculosis. AID 1159583. M. tuberculosis hypoxia-regulated fluorescent reporter, fluorescence. 0.1% of 300,000 active. fluorescence inhibition, % (no concentration beside the values); in the data active means fluorescence inhibition mostly above about 23%, no sharp cut-off; inactive means mostly below about 17%
# FadD28 FP inh – M. tuberculosis FadD28 bisubstrate binding inhibition. 0.22% of 360,000 active. inhibition, % at 12.5 µM. AID 588549. FadD28 bisubstrate probe binding, fluorescence polarization; in the data active means inhibition above about 8.5%, passing the limit was not always enough
# BioA inh – BioA (M. tuberculosis) enzyme inhibition; purified M. tuberculosis BioA enzyme, plate reader; inhibition, % at 9.99 µM; 0.096% of 360,000 active; in the data active means inhibition above about 40%
# GDH-TPI inh – counter-screen for M. tuberculosis FBA inhibitors: GDH-TPI coupled enzymes. GDH-TPI coupled enzyme counterscreen, NADH absorbance. inhibition, % at 4.8 µM. 1.2% of 360,000 active. AID 588335; in the data active means inhibition above about 30%
# Hits are given with their value; n = inactive; x = no result given; + = active, no number.
SMILES,FBA Mtb inh,Mtb hypoxia rep,FadD28 FP inh,BioA inh,GDH-TPI inh
CCCOc1ccc(-c2nc(C#N)c(NCC3CCCO3)o2)cc1 (stereo not given),121.0,n,n,n,n
CCOc1ccccc1Oc1c(C)oc2cc(OC(=O)c3ccco3)ccc2c1=O,n,n,n,n,n
CC(=O)c1ccc(N2CCN(C(=O)CCCn3c(=O)[nH]c4ccc(Br)cc4c3=O)CC2)cc1,n,n,n,x,32
Cc1ccc2c(c1)C1C(CO2)C(c2ccccc2)[C@]2(C)C(=O)N(CC3CCCO3)CC(=O)N12 (stereo not given in full),x,n,x,x,x
COC(=O)c1cc2c(s1)-c1ccccc1CC2,94,x,n,n,n
Cc1ccccc1NC(=O)CSc1ccc(-c2ccccn2)nn1,n,39,n,n,n
CSc1nc2nc(-c3ccccc3)cc(C(F)(F)F)n2n1,37,n,n,n,n
CC(=O)Nc1ccc2oc(-c3ccccc3)nc2c1,173.1,n,n,x,n
Cn1c(=O)c2nc3ccccc3nc2n(C)c1=O,n,n,n,n,n
COc1ccc(NC(=O)Nc2ccc3c(c2)CC(=O)N([C@@H](C)CO)C[C@H](C)[C@@H](CN(C)C(=O)Nc2cccc4ccccc24)O3)cc1,x,x,x,n,x
CC(/C=C/c1ccco1)=N/NC(=O)c1ccccc1Cl,n,x,n,n,32
CCOc1ccc(-c2nc(C#N)c(NCC3CCCO3)o2)cc1 (stereo not given),177.2,n,n,n,n
CCOc1ccc(Nc2ccc(N)c(S(=O)(=O)O)c2)cc1,n,n,22,n,n
Cc1nn(-c2ccccc2)c(C)c1-c1cc(C(=O)N/N=C/c2ccc(O)cc2)[nH]n1,n,x,n,x,44
CC(=NNC(=O)c1ccc(C)s1)c1ccncc1,x,n,x,x,x
CO[C@H]1CN(C)C(=O)c2cc(NS(=O)(=O)c3c(C)noc3C)ccc2OC[C@@H](C)NC[C@@H]1C,x,x,x,n,x
N#Cc1nc(-c2ccc(OCc3ccccc3)cc2)oc1NCCN1CCOCC1,x,n,x,x,x
C/C=C/c1cnc2c(c1)C(=O)N([C@H](C)CO)C[C@H](C)[C@@H](CN(C)Cc1cccc(C(=O)O)c1)O2,x,x,x,n,x
Cc1cc(=O)oc2cc(OC(=O)CCN3C(=O)c4ccccc4C3=O)ccc12,+,n,n,x,n
O=C(c1cc(-c2ccccc2)nc2ccccc12)N1CCCC1,n,n,n,n,n
CSc1nc2nc(C(F)(F)F)cc(-c3ccccc3)n2n1,34,x,n,n,n
COc1ccc2c3c(cccc13)C(=O)CC2,n,n,47,x,n
CNC[C@@H]1Oc2ccc(NC(=O)Cc3ccccc3)cc2C(=O)N([C@@H](C)CO)C[C@@H]1C,x,x,x,n,x
COc1ccc2c(ccc[n+]2CC(=O)c2ccc(C)cc2)c1,31,n,n,n,n
Cc1cc(C)nc(N/N=C/C2=C(N3CCOCC3)C(=C/c3ccccc3)/CC2)n1,n,x,n,n,32
SMILES,FBA Mtb inh,Mtb hypoxia rep,FadD28 FP inh,BioA inh,GDH-TPI inh
CO[C@H]1CN(C)C(=O)c2cc(NC(=O)C3CCCCC3)ccc2OC[C@@H](C)N(Cc2nccs2)C[C@H]1C,x,x,x,n,x
O=C1NC(=S)S/C1=C\c1cccc([N+](=O)[O-])c1,n,n,n,n,33
CC(=O)Nc1ccc(C(=O)Nc2ccc(S(=O)(=O)Nc3nccc(C)n3)cc2)cc1,n,n,n,n,n
C[C@@H]1CN([C@@H](C)CO)S(=O)(=O)c2ccc(-c3cncnc3)cc2O[C@@H]1CN(C)C(=O)C1CCCCC1,x,x,x,n,x
N#CC(C#N)=CNc1cccnc1,n,n,n,x,43
C[C@@H]1CCCCO[C@@H](CN(C)S(=O)(=O)c2ccc(Cl)cc2)[C@H](C)CN([C@@H](C)CO)C(=O)c2cc(NS(=O)(=O)c3cccs3)ccc2O1,x,x,x,n,x
CCN(CC)CCCNc1nc(N)c([N+](=O)[O-])c(NCCO)n1,n,n,n,n,n
CSc1ccc(C(c2c(C(=O)O)[nH]c3ccccc23)c2c(C(=O)O)[nH]c3ccccc23)cc1,n,n,38.2,n,n
CC1(C)Cc2ccccc2-c2nc(NCCO)n(-c3ccccc3)c(=O)c21,173.3,x,n,n,n
COc1cc(/C=N/NC(=O)c2ccc(NC(=O)C3CCCCC3)cc2)ccc1O,n,x,n,n,35
CC(=O)Nc1ccc(C=NNC(=O)c2cc3cc(C)ccc3nc2C)cc1,x,n,x,x,x
